# A number with no mark means an inactive call. The rule behind the calls is not given here.
# Target: CD276, Q5ZPR3
# Sequence (Q5ZPR3 whole entry): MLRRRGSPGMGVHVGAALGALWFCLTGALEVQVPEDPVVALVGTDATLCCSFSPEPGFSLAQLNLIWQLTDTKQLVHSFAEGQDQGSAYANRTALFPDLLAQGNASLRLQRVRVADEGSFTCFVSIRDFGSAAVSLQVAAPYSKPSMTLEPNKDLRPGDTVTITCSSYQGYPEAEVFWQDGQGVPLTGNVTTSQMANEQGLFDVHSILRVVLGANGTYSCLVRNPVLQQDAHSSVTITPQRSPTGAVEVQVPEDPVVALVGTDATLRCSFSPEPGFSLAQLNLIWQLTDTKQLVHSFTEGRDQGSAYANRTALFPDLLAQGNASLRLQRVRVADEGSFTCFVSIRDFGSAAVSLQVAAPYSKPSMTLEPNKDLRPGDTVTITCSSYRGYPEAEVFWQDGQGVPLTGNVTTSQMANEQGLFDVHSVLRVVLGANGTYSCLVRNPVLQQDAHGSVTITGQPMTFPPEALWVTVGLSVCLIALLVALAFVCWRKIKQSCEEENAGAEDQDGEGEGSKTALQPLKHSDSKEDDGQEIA
row,Binder,binding in a display sort
1,design_614_ef6b398b-10cb-4a07-8087-96dafb4f9c83_13_dldesign_0_cycle1_af2pred (protein) SEAEKQAIEIAIAAVLKAGELAGVPEEAKKVAEKIKKSNAGAALAIASAFLNRAAAAAEAAGDAATAAAIRALRTATTAKILALLRG,not found
2,design_614_ef6b398b-10cb-4a07-8087-96dafb4f9c83_520_dldesign_0_cycle1_af2pred (protein) AEGKALFEATKKEMEELREKGKAGTPELAKEQAAKILSLGLRTQGVLQTLGHTAEGDAALEYAKEVAEKAREWAKK,not found
3,design_614_ef6b398b-10cb-4a07-8087-96dafb4f9c83_1110_dldesign_0_cycle1_af2pred (protein) GEELAESAKKLMEVLKDVAKDAAARDPANAAKYLADAKKAEEEAKKALEESPEKGMQAAQDALAKFQKAAIAAAKA,not found
4,design_614_ef6b398b-10cb-4a07-8087-96dafb4f9c83_1693_dldesign_0_cycle1_af2pred (protein) AEELREEAERLREESRRLREEGIKGNAEEARKALLEINRNAGRLARLAVEASQLDPEVAAVANEALAEALENARALDETRRKLAA,not found
5,design_614_ef6b398b-10cb-4a07-8087-96dafb4f9c83_2028_dldesign_0_cycle1_af2pred (protein) NAAAAEMAAAAAAFAATAAAAVTLSPEAGRKAVSAAFTAALTAISALGATASDEQTVAAMNTVWSTYIAATTALQAKAA,not found
6,design_614_ef6b398b-10cb-4a07-8087-96dafb4f9c83_2152_dldesign_0_cycle1_af2pred (protein) GAAEEERRRHQEAVERAEAAVKELEALAKQLAADPHGAVFAQAMVDQARRALEEAKTGDLETAEEALRVITSNLEMAKAIL,not found
7,design_613_5efed0bc-64ba-423b-b3f9-a246574e49bb_1796_dldesign_0_cycle1_af2pred (protein) SAANIAAAKAYANMAATLAKQAGNEEAAKKAKEAAKVAADKEKATKLLKEAEELLKKEPAEKAPYTNKALEFIKLAKEALSKL,not found
8,design_614_ef6b398b-10cb-4a07-8087-96dafb4f9c83_1557_dldesign_0_cycle1_af2pred (protein) SAAAAALAAANAEIDAHAARAVELAAGLPHAEEVRALITAGAAAAKSGTQLAEAFRLFSEAARLSNEATRAELRKAIAAANKAALA,not found
9,design_614_ef6b398b-10cb-4a07-8087-96dafb4f9c83_875_dldesign_0_cycle1_af2pred (protein) AAARARLAAALEVAKVAADLEANAKANPATAALASATATATIKHAAAIVAEVDPAAGAAVAAAATAAEAIAIITAALKAA,not found
10,design_614_ef6b398b-10cb-4a07-8087-96dafb4f9c83_4_dldesign_0_cycle1_af2pred (protein) AAGDEAANAAIALGQVLGPEVAEETTKAVEYMKSGSEKEKAKEYAEKAVELAEKVGPNSAASLKAILEKAEKLFS,not found
11,design_613_5efed0bc-64ba-423b-b3f9-a246574e49bb_2052_dldesign_0_cycle1_af2pred (protein) GGAAAIALAEAVARQAERQAEEAIAIAPERAPEIEELLERARELAKQAVALAKAGDLGAATEHVVKALELVGEIGRIAREAAAA,not found
12,design_614_ef6b398b-10cb-4a07-8087-96dafb4f9c83_149_dldesign_0_cycle1_af2pred (protein) MEEAEKYLKKAEEIVEKAKEEALKYAKEGDIGAAVETLAKALKEARKLYEKAGKAGDPEEAEKKAKEAEERINQAMAEAARTALEVAN,not found
13,design_613_5efed0bc-64ba-423b-b3f9-a246574e49bb_2086_dldesign_0_cycle1_af2pred (protein) AEDERRVASMRELAAQLVAIAEANAANPAALAIVRASALAAGRSFAAAASPEAAAEILAIAAATAARIAAIAAAAAAAA,not found
14,design_614_ef6b398b-10cb-4a07-8087-96dafb4f9c83_1662_dldesign_0_cycle1_af2pred (protein) SEEAQKKLEEAKRLLELAKEKLATDPQQGLVYALEAQELAAEALKDPEFAEEAQEILEEASRVASQAAARAIAQAQA,not found
15,design_613_5efed0bc-64ba-423b-b3f9-a246574e49bb_2281_dldesign_0_cycle1_af2pred (protein) AAAELIAKAKEYQAKALEYVKLAKEAEAAAKAATPEEGAKLNAKADFFNAMALVYAQRAAALLAQVDPALAKAALEKVQKAIA,not found
16,design_614_ef6b398b-10cb-4a07-8087-96dafb4f9c83_1163_dldesign_0_cycle1_af2pred (protein) EAAREAALALMNEALALLVEETGRDPRLAPALALMSKAVIEMAKDPEKGIELAEKAAEEAKKVDPEVGEKVKKLVEEAKKAVKA,not found
17,design_614_ef6b398b-10cb-4a07-8087-96dafb4f9c83_591_dldesign_0_cycle1_af2pred (protein) MTPEEAARAALRSARAALESLKLAVEQGGTLEDVLALGAVAKQSAQAAVELGKQAPEIYEEVKKEAEKIKKEVEKAVAKAKA,not found
18,design_614_ef6b398b-10cb-4a07-8087-96dafb4f9c83_1043_dldesign_0_cycle1_af2pred (protein) AAAEAAAVSKKAAELAKKALEKAKRMSPEEAINLAFQVATQAIRLGADAEAAINAIKIASEKGPEAGLKYLAEALEK,not found
19,design_614_ef6b398b-10cb-4a07-8087-96dafb4f9c83_950_dldesign_0_cycle1_af2pred (protein) AAAAAERTLAGIETLLEILRAAAADPRVTPAQLRAVINAARTAVEELERLDPELGREARERVEAAAREAEAAV,not found

row,Binder,binding in a display sort
1,design_613_5efed0bc-64ba-423b-b3f9-a246574e49bb_2155_dldesign_0_cycle1_af2pred (protein) AAAQAAAVATAAGQALLKQGKKLFEEGKKSGDKKLLEEAAKNFELAATMYAQASAAAGGAADANKKEAEAKLEEAKAAI,not found
2,design_614_ef6b398b-10cb-4a07-8087-96dafb4f9c83_786_dldesign_0_cycle1_af2pred (protein) STEQAAQIALNTAKANYKAAKAAAAAGDLAQAEANVKNLKLLTEAAKYYDPEAGKEVEKYYKEAKEAVEKAKAA,not found
3,design_614_ef6b398b-10cb-4a07-8087-96dafb4f9c83_741_dldesign_0_cycle1_af2pred (protein) SELIERAKNLLEAAKVFLTAAQSALAAGQKATAATLAQQAIKYATEAAKLAKEAGDEKLAEEAKKVKEQAEKVLKQAQ,not found
4,design_614_ef6b398b-10cb-4a07-8087-96dafb4f9c83_1173_dldesign_0_cycle1_af2pred (protein) LLEEALALGAEAIAEGQEAIALAVALGPEFQPFALELSRLMARIAAAQIQLVRDPEAGAAALREEIEELRRAIQELLDSL,not found
5,design_613_5efed0bc-64ba-423b-b3f9-a246574e49bb_2419_dldesign_0_cycle1_af2pred (protein) ALGQQLVQQAKEKGKELLEIAKKGTAADAGEAAVELARFTSETARQLEQAGLPAAAQQVLAIGQKTLKEISAIGIAKITA,not found
6,design_614_ef6b398b-10cb-4a07-8087-96dafb4f9c83_1060_dldesign_0_cycle1_af2pred (protein) SAVEVLKRSIEAVARQALEAAERLIELDPELGERAREEVERLRAEALAAADADPAEGGALLVELLRLNAEIRRRAEELE,not found
7,design_613_5efed0bc-64ba-423b-b3f9-a246574e49bb_1837_dldesign_0_cycle1_af2pred (protein) MTPREKAIAAINAATALAAAAVPAYADTFADLAGIVLTALEAGTGPTAVRVVGQAVVNVLRGAGATAAADAVAALYDEALEAAKAAA,not found
8,design_614_ef6b398b-10cb-4a07-8087-96dafb4f9c83_884_dldesign_0_cycle1_af2pred (protein) MAVSDTLATNLATAERLLQRGIELAKTDPQAGIAQLRAAEILAQGTAAAAAAAGDTATAARAQAVAERARQAIEEV,binds (active)
9,design_614_ef6b398b-10cb-4a07-8087-96dafb4f9c83_2138_dldesign_0_cycle1_af2pred (protein) SEALRAEAARLANAALALLSRASVAFGNALSPTLATAVDAFLAADREGDAETRLAVARAALAAAEAAVAAAAAAA,not found
10,design_614_ef6b398b-10cb-4a07-8087-96dafb4f9c83_1883_dldesign_0_cycle1_af2pred (protein) EEEKKKLEEIKKLLEKAMEEAIKLVAADPEVQKRLKELAEELKKAETAGEAIRVALRAASVAGQVNPEAARVILTAAEEGAKLAK,not found
11,design_614_ef6b398b-10cb-4a07-8087-96dafb4f9c83_806_dldesign_0_cycle1_af2pred (protein) AAAQLAAENIALAKAIFEEVRKEALKAIEALKKAKEAASDPELAAKYLEKAKEALKKAEELAAKGSEGIALLARNYVRSLLASTA,not found
12,design_614_ef6b398b-10cb-4a07-8087-96dafb4f9c83_1491_dldesign_0_cycle1_af2pred (protein) EERLKEILKLIKEAKKALEESPQLAAQKLAEAAELASEFPEIAVAAVRAIAFAPNPERAKEALEEALKLAEEALKK,not found
13,design_614_ef6b398b-10cb-4a07-8087-96dafb4f9c83_1868_dldesign_0_cycle1_af2pred (protein) TAAIATATIVALTKTASRSSVEDAKKLVEVAVGIAASLSAADAKAAIDAGLKVAKELAEEKNTETASVVAKELEKGGAKVAAEKA,not found
14,design_614_ef6b398b-10cb-4a07-8087-96dafb4f9c83_822_dldesign_0_cycle1_af2pred (protein) AEEEKRRAIAEAAMRQFKEIAEGAAATALANPAIADGALASVKALGKNLVEGAKAQSPELGKKAAEVAKEAIEKVEKAAKEAKAA,not found
15,design_614_ef6b398b-10cb-4a07-8087-96dafb4f9c83_1258_dldesign_0_cycle1_af2pred (protein) AEQEKAAQLALNTAKAALKRAKAGSAEEARAAAETAKLAAEAAKVNSTDPAVIKEAEKVAEETKKVAEAK,not found
16,design_614_ef6b398b-10cb-4a07-8087-96dafb4f9c83_1766_dldesign_0_cycle1_af2pred (protein) ARAELEAQLAKAKEAAAQAQAAAAQLAALGGTATAAAITAAAQRALAAAEADLSKAPEALTFLQALLQQAQHQVAQLT,not found
17,design_614_ef6b398b-10cb-4a07-8087-96dafb4f9c83_652_dldesign_0_cycle1_af2pred (protein) GAAEEAKKWAKKAEEALKAAQKAADAAGKTPTLQQYVDNAKRAAEKAKETSKDPSKVEQTKGWAKMAELWAQAAKQQAAAVAAA,not found
18,design_613_5efed0bc-64ba-423b-b3f9-a246574e49bb_2054_dldesign_0_cycle1_af2pred (protein) FERAARAVEAVIELLRLLAEGNPATAAELRARAEELEAELAKARELAEKEGPEAGKARAEAIAAEGRRLLAEASRTAV,not found
19,design_614_ef6b398b-10cb-4a07-8087-96dafb4f9c83_88_dldesign_0_cycle1_af2pred (protein) GAALEEALRARAEAARRAMVAVSQAYQLDPALGNEYLARLSEAIAAAEKVLAEGKAKTPEAAAKAVKAAAEEIAALAEEIAAAVEALK,not found
